Among the data in the supplement of paper PMC8007513 are growth yield values, retold here.

The test system of this assay is Trichoderma virens ATCC 9645. Briefly: growth yield (OD600) with compound + IPBC relative to untreated control; higher = less growth inhibition. As to conditions: compound concentration: 100 uM, IPBC concentration: 200 ng/ml. The method in brief:
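Plates were read for OD600 at 40 h and 72 h after Trichoderma virens ATCC 9645 spores (15,000 spores ml^−1 in potato dextrose broth) were grown at 30 °C with library compounds at 100 μM final, with or without a biocide at 200 ng ml^−1. Growth is stated relative to the control with neither agent, as the mean of duplicate screens.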

Where a name gives a salt, the structure may show the parent alone. ± gives the standard error. Hit rate of the full screen: of about 1,300 compounds, about 130 (10%) showed an effect of 50% or more. The entries come from a sample that favours strong results as a whole.

As for `CCOc1ccccc1OCC1CNCCO1` (stereo not drawn) [Viloxazine hydrochloride] + CCCCNC(=O)OCC#CI [3-iodo-2-propynyl butylcarbamate (IPBC)], the growth yield reads like this: (40 h) 103 ± 19%; (72 h) 102 ± 14%.
On to `Clc1ccccc1C(c1ccccc1)(c1ccccc1)n1ccnc1` [Clotrimazole] + CCCCNC(=O)OCC#CI [3-iodo-2-propynyl butylcarbamate (IPBC)], for which the growth yield is, setting by setting: (40 h) 5.08 ± 0.32%; (72 h) 3.46 ± 0.1%.
For `CCN1CCCC1CNC(=O)c1cc(S(N)(=O)=O)ccc1OC` (stereo not drawn) [Sulpiride] + CCCCNC(=O)OCC#CI [3-iodo-2-propynyl butylcarbamate (IPBC)] the same measures were 86.41 ± 0.32% and 90.3 ± 0.94%.
For `CCC(C)(C)c1ccc(CC(C)CN2C[C@@H](C)O[C@@H](C)C2)cc1` (stereo partly drawn) [Amorolfine hydrochloride] + CCCCNC(=O)OCC#CI [3-iodo-2-propynyl butylcarbamate (IPBC)], the growth yield reads like this: (40 h) 3.97 ± 0.16%; (72 h) 2.94 ± 0.21%.
Regarding `C[C@]12COC(=O)C[C@@H]1CC[C@@H]1[C@@H]2CC[C@@]2(C)[C@H]1CC[C@]2(C)O` [Oxandrolone] + CCCCNC(=O)OCC#CI [3-iodo-2-propynyl butylcarbamate (IPBC)], the growth yield runs as follows: (40 h) 102.8 ± 0.79%; (72 h) 101.8 ± 0.94%.
The corresponding values for `CCN(CC)C(=O)Nc1ccc(OCC(O)CNC(C)(C)C)c(C(C)=O)c1` (stereo not drawn) [Celiprolol hydrochloride] + CCCCNC(=O)OCC#CI [3-iodo-2-propynyl butylcarbamate (IPBC)] are 87 ± 5.7% and 92.2 ± 3.9%.
`CN[C@@H]1[C@@H](O)[C@@H](O[C@@H]2[C@@H](O)[C@H](O[C@H]3O[C@H](CN)CC[C@H]3N)[C@@H](N)C[C@H]2N)OC[C@]1(C)O.CN[C@@H]1[C@@H](O)[C@@H](O[C@@H]2[C@@H](O)[C@H](O[C@H]3O[C@H]([C@@H](C)N)CC[C@H]3N)[C@@H](N)C[C@H]2N)OC[C@]1(C)O.CN[C@@H]1[C@@H](O)[C@@H](O[C@@H]2[C@@H](O)[C@H](O[C@H]3O[C@H]([C@@H](C)NC)CC[C@H]3N)[C@@H](N)C[C@H]2N)OC[C@]1(C)O` [Gentamicine sulfate] + CCCCNC(=O)OCC#CI [3-iodo-2-propynyl butylcarbamate (IPBC)]: the growth yield is 98.3 ± 7.5% (40 h) and 101 ± 4.4% (72 h).
For `C[C@@H]1[C@H](O)[C@@H](C)/C=C/C=C/C=C/C=C/C=C/C=C/C=C/[C@H](O[C@@H]2O[C@H](C)[C@@H](O)[C@H](N)[C@@H]2O)C[C@@H]2O[C@](O)(C[C@@H](O)C[C@@H](O)[C@H](O)CC[C@@H](O)C[C@@H](O)CC(=O)O[C@H]1C)C[C@H](O)[C@H]2C(=O)O` [Amphotericin B] + CCCCNC(=O)OCC#CI [3-iodo-2-propynyl butylcarbamate (IPBC)] the same measures were 37.3 ± 4.6% and 92.61 ± 0.73%.
For `CC1OC(OC2/C=C/C=C/C=C/C=C/CC/C=C/C=C/[C@H](C)[C@@H](O)[C@@H](C)[C@H](C)OC(=O)CC(O)CC(O)CC(O)CCC(O)C(O)C[C@]3(O)CC(O)C(C(=O)O)C(C2)O3)C(O)C(N)C1O` (stereo partly drawn) [Nystatine] + CCCCNC(=O)OCC#CI [3-iodo-2-propynyl butylcarbamate (IPBC)] the same measures were 50.5 ± 2.5% and 104 ± 2.3%.
